Tests used:
Experiment in all cases: PBM; 200 nM protein, PBS
Conditions in all cases: dsDNA, one strand shown
MSX2 [1] = target: MSX2 (Homo sapiens, UniProt P35548 130-214, R199I)
MSX2 [2] = target: MSX2 (Homo sapiens, UniProt P35548 130-214)
MSX2 [3] = target: MSX2 (Homo sapiens, UniProt P35548 130-214, F161Y)
ALX1 [4] = target: ALX1 (Homo sapiens, UniProt Q15699 118-204, L144V)
ALX1 [5] = target: ALX1 (Homo sapiens, UniProt Q15699 118-204, L144R)
ALX1 [6] = target: ALX1 (Homo sapiens, UniProt Q15699 118-204)
Chain of ALX1 (Homo sapiens, UniProt Q15699 118-204) (Q15699 118-204): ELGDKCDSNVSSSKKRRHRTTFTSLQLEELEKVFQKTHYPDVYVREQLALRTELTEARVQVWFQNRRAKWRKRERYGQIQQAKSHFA

Chain of ALX1 (Homo sapiens, UniProt Q15699 118-204, L144R) (Q15699 118-204 L144R): as the sequence (Q15699 118-204) above, with L27R counted along it
Chain of ALX1 (Homo sapiens, UniProt Q15699 118-204, L144V) (Q15699 118-204 L144V): as the sequence (Q15699 118-204) above, with L27V counted along it
Chain of MSX2 (Homo sapiens, UniProt P35548 130-214, F161Y) (P35548 130-214 F161Y): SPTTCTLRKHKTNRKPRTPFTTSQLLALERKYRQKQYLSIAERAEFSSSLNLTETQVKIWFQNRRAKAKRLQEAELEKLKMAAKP
Chain of MSX2 (Homo sapiens, UniProt P35548 130-214, R199I) (P35548 130-214 R199I): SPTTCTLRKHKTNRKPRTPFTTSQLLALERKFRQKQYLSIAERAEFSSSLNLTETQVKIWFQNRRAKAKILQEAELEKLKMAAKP
Chain of MSX2 (Homo sapiens, UniProt P35548 130-214) (P35548 130-214): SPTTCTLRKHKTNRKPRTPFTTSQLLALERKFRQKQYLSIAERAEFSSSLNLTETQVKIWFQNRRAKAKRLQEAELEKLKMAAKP

Row | Sequence | binding signal (MSX2 [1]) | binding signal (MSX2 [2]) | binding signal (MSX2 [3]) | binding signal (ALX1 [4]) | binding signal (ALX1 [5]) | binding signal (ALX1 [6])
1 | ATTAACAC | 11.3 upbm affinity estimate (log intensity, higher = more binding, comparable within an allelic series) | 12.1 upbm affinity estimate (log intensity, higher = more binding, comparable within an allelic series) | 11.8 upbm affinity estimate (log intensity, higher = more binding, comparable within an allelic series) |  |  | 
2 | CTCCTGGA |  |  |  | 6.55 upbm affinity estimate (log intensity, higher = more binding, comparable within an allelic series) | 6.53 upbm affinity estimate (log intensity, higher = more binding, comparable within an allelic series) | 6.48 upbm affinity estimate (log intensity, higher = more binding, comparable within an allelic series)
3 | AGCGCAGC |  |  |  | 6.5 upbm affinity estimate (log intensity, higher = more binding, comparable within an allelic series) | 6.49 upbm affinity estimate (log intensity, higher = more binding, comparable within an allelic series) | 6.42 upbm affinity estimate (log intensity, higher = more binding, comparable within an allelic series)
4 | CTGAATTC |  |  |  | 7.73 upbm affinity estimate (log intensity, higher = more binding, comparable within an allelic series) | 7.6 upbm affinity estimate (log intensity, higher = more binding, comparable within an allelic series) | 7.82 upbm affinity estimate (log intensity, higher = more binding, comparable within an allelic series)
5 | CTAGCTGC |  |  |  | 6.42 upbm affinity estimate (log intensity, higher = more binding, comparable within an allelic series) | 6.45 upbm affinity estimate (log intensity, higher = more binding, comparable within an allelic series) | 6.31 upbm affinity estimate (log intensity, higher = more binding, comparable within an allelic series)
6 | CCGAGAGC |  |  |  | 6.61 upbm affinity estimate (log intensity, higher = more binding, comparable within an allelic series) | 6.63 upbm affinity estimate (log intensity, higher = more binding, comparable within an allelic series) | 6.63 upbm affinity estimate (log intensity, higher = more binding, comparable within an allelic series)
7 | ATTTATCG |  |  |  | 8.96 upbm affinity estimate (log intensity, higher = more binding, comparable within an allelic series) | 8.71 upbm affinity estimate (log intensity, higher = more binding, comparable within an allelic series) | 9.21 upbm affinity estimate (log intensity, higher = more binding, comparable within an allelic series)
8 | CGACTGCC |  |  |  | 6.48 upbm affinity estimate (log intensity, higher = more binding, comparable within an allelic series) | 6.43 upbm affinity estimate (log intensity, higher = more binding, comparable within an allelic series) | 6.37 upbm affinity estimate (log intensity, higher = more binding, comparable within an allelic series)
9 | ACTTTAAA |  |  |  | 8.62 upbm affinity estimate (log intensity, higher = more binding, comparable within an allelic series) | 8.74 upbm affinity estimate (log intensity, higher = more binding, comparable within an allelic series) | 8.8 upbm affinity estimate (log intensity, higher = more binding, comparable within an allelic series)
10 | AAGACAAT |  |  |  | 8.75 upbm affinity estimate (log intensity, higher = more binding, comparable within an allelic series) | 8.63 upbm affinity estimate (log intensity, higher = more binding, comparable within an allelic series) | 8.96 upbm affinity estimate (log intensity, higher = more binding, comparable within an allelic series)
11 | CGACGGCG |  |  |  | 6.62 upbm affinity estimate (log intensity, higher = more binding, comparable within an allelic series) | 6.71 upbm affinity estimate (log intensity, higher = more binding, comparable within an allelic series) | 6.56 upbm affinity estimate (log intensity, higher = more binding, comparable within an allelic series)
12 | GAGGAGCC |  |  |  | 6.5 upbm affinity estimate (log intensity, higher = more binding, comparable within an allelic series) | 6.54 upbm affinity estimate (log intensity, higher = more binding, comparable within an allelic series) | 6.27 upbm affinity estimate (log intensity, higher = more binding, comparable within an allelic series)
13 | GGAGAAAC |  |  |  | 6.41 upbm affinity estimate (log intensity, higher = more binding, comparable within an allelic series) | 6.7 upbm affinity estimate (log intensity, higher = more binding, comparable within an allelic series) | 6.58 upbm affinity estimate (log intensity, higher = more binding, comparable within an allelic series)
14 | ATAACTCC |  |  |  | 8.41 upbm affinity estimate (log intensity, higher = more binding, comparable within an allelic series) | 8.38 upbm affinity estimate (log intensity, higher = more binding, comparable within an allelic series) | 8.38 upbm affinity estimate (log intensity, higher = more binding, comparable within an allelic series)
15 | ATATTGTC |  |  |  | 8.09 upbm affinity estimate (log intensity, higher = more binding, comparable within an allelic series) | 8.02 upbm affinity estimate (log intensity, higher = more binding, comparable within an allelic series) | 8 upbm affinity estimate (log intensity, higher = more binding, comparable within an allelic series)
16 | CCAGACTC |  |  |  | 6.24 upbm affinity estimate (log intensity, higher = more binding, comparable within an allelic series) | 6.47 upbm affinity estimate (log intensity, higher = more binding, comparable within an allelic series) | 6.13 upbm affinity estimate (log intensity, higher = more binding, comparable within an allelic series)
17 | GACTCCCC |  |  |  | 6.43 upbm affinity estimate (log intensity, higher = more binding, comparable within an allelic series) | 6.48 upbm affinity estimate (log intensity, higher = more binding, comparable within an allelic series) | 6.25 upbm affinity estimate (log intensity, higher = more binding, comparable within an allelic series)
18 | CAGACTGG |  |  |  | 6.33 upbm affinity estimate (log intensity, higher = more binding, comparable within an allelic series) | 6.4 upbm affinity estimate (log intensity, higher = more binding, comparable within an allelic series) | 6.39 upbm affinity estimate (log intensity, higher = more binding, comparable within an allelic series)

Row | Sequence | binding signal (MSX2 [1]) | binding signal (MSX2 [2]) | binding signal (MSX2 [3]) | binding signal (ALX1 [4]) | binding signal (ALX1 [5]) | binding signal (ALX1 [6])
19 | GCTGGCAC |  |  |  | 6.46 upbm affinity estimate (log intensity, higher = more binding, comparable within an allelic series) | 6.45 upbm affinity estimate (log intensity, higher = more binding, comparable within an allelic series) | 6.58 upbm affinity estimate (log intensity, higher = more binding, comparable within an allelic series)
20 | ATTTAGTA |  |  |  | 9.39 upbm affinity estimate (log intensity, higher = more binding, comparable within an allelic series) | 9.22 upbm affinity estimate (log intensity, higher = more binding, comparable within an allelic series) | 9.79 upbm affinity estimate (log intensity, higher = more binding, comparable within an allelic series)
21 | CGACAGGC |  |  |  | 6.36 upbm affinity estimate (log intensity, higher = more binding, comparable within an allelic series) | 6.36 upbm affinity estimate (log intensity, higher = more binding, comparable within an allelic series) | 6.15 upbm affinity estimate (log intensity, higher = more binding, comparable within an allelic series)
22 | GCACCAGC |  |  |  | 6.41 upbm affinity estimate (log intensity, higher = more binding, comparable within an allelic series) | 6.46 upbm affinity estimate (log intensity, higher = more binding, comparable within an allelic series) | 6.19 upbm affinity estimate (log intensity, higher = more binding, comparable within an allelic series)
23 | AATGAACC |  |  |  | 8.42 upbm affinity estimate (log intensity, higher = more binding, comparable within an allelic series) | 8.46 upbm affinity estimate (log intensity, higher = more binding, comparable within an allelic series) | 8.7 upbm affinity estimate (log intensity, higher = more binding, comparable within an allelic series)
24 | ATGTGTAA |  |  |  | 8.64 upbm affinity estimate (log intensity, higher = more binding, comparable within an allelic series) | 8.5 upbm affinity estimate (log intensity, higher = more binding, comparable within an allelic series) | 8.88 upbm affinity estimate (log intensity, higher = more binding, comparable within an allelic series)
25 | ATTATTGA |  |  |  | 10.4 upbm affinity estimate (log intensity, higher = more binding, comparable within an allelic series) | 10.3 upbm affinity estimate (log intensity, higher = more binding, comparable within an allelic series) | 10.8 upbm affinity estimate (log intensity, higher = more binding, comparable within an allelic series)
26 | CTGGAACC |  |  |  | 6.21 upbm affinity estimate (log intensity, higher = more binding, comparable within an allelic series) | 6.18 upbm affinity estimate (log intensity, higher = more binding, comparable within an allelic series) | 6.07 upbm affinity estimate (log intensity, higher = more binding, comparable within an allelic series)
27 | ACATAATA |  |  |  | 9.56 upbm affinity estimate (log intensity, higher = more binding, comparable within an allelic series) | 9.39 upbm affinity estimate (log intensity, higher = more binding, comparable within an allelic series) | 9.89 upbm affinity estimate (log intensity, higher = more binding, comparable within an allelic series)
28 | GACTCGAC |  |  |  | 6.55 upbm affinity estimate (log intensity, higher = more binding, comparable within an allelic series) | 6.63 upbm affinity estimate (log intensity, higher = more binding, comparable within an allelic series) | 6.64 upbm affinity estimate (log intensity, higher = more binding, comparable within an allelic series)
29 | CCAGCGGC |  |  |  | 6.38 upbm affinity estimate (log intensity, higher = more binding, comparable within an allelic series) | 6.67 upbm affinity estimate (log intensity, higher = more binding, comparable within an allelic series) | 6.48 upbm affinity estimate (log intensity, higher = more binding, comparable within an allelic series)
30 | CACAGAGC |  |  |  | 6.53 upbm affinity estimate (log intensity, higher = more binding, comparable within an allelic series) | 6.53 upbm affinity estimate (log intensity, higher = more binding, comparable within an allelic series) | 6.59 upbm affinity estimate (log intensity, higher = more binding, comparable within an allelic series)
31 | GTCCAGAC |  |  |  | 6.53 upbm affinity estimate (log intensity, higher = more binding, comparable within an allelic series) | 6.49 upbm affinity estimate (log intensity, higher = more binding, comparable within an allelic series) | 6.42 upbm affinity estimate (log intensity, higher = more binding, comparable within an allelic series)
32 | TCTGTTAA |  |  |  | 8.7 upbm affinity estimate (log intensity, higher = more binding, comparable within an allelic series) | 8.61 upbm affinity estimate (log intensity, higher = more binding, comparable within an allelic series) | 9.01 upbm affinity estimate (log intensity, higher = more binding, comparable within an allelic series)
33 | AAGGCGTG |  |  |  | 6.54 upbm affinity estimate (log intensity, higher = more binding, comparable within an allelic series) | 6.5 upbm affinity estimate (log intensity, higher = more binding, comparable within an allelic series) | 6.55 upbm affinity estimate (log intensity, higher = more binding, comparable within an allelic series)
34 | GGACGGCC |  |  |  | 6.43 upbm affinity estimate (log intensity, higher = more binding, comparable within an allelic series) | 6.53 upbm affinity estimate (log intensity, higher = more binding, comparable within an allelic series) | 6.53 upbm affinity estimate (log intensity, higher = more binding, comparable within an allelic series)
35 | CTGGGCGA |  |  |  | 6.34 upbm affinity estimate (log intensity, higher = more binding, comparable within an allelic series) | 6.37 upbm affinity estimate (log intensity, higher = more binding, comparable within an allelic series) | 6.87 upbm affinity estimate (log intensity, higher = more binding, comparable within an allelic series)
36 | CCGACTGC |  |  |  | 6.5 upbm affinity estimate (log intensity, higher = more binding, comparable within an allelic series) | 6.49 upbm affinity estimate (log intensity, higher = more binding, comparable within an allelic series) | 6.52 upbm affinity estimate (log intensity, higher = more binding, comparable within an allelic series)
